TRPML1 blocker = blocks the human TRPML1 channel | Q9GZU1 | TRPML1-inducible cells, Ca2+ dye fluorescence, FDSS; stronger effect = lower value; inhibition of EC80 agonist-evoked calcium signal | 390,000 compounds, 0.02% hits | activity change, negative = inhibition, % (test concentration not listed); in the data active = activity change below about -50%; inconclusive = between about -30% and that limit;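 also: stimulus is agonist 54-4 at its EC80 concentration; % is scaled to controls: 0 for no effect and ±100 for the full control effect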
Target sequence (Q9GZU1 whole entry, looked up): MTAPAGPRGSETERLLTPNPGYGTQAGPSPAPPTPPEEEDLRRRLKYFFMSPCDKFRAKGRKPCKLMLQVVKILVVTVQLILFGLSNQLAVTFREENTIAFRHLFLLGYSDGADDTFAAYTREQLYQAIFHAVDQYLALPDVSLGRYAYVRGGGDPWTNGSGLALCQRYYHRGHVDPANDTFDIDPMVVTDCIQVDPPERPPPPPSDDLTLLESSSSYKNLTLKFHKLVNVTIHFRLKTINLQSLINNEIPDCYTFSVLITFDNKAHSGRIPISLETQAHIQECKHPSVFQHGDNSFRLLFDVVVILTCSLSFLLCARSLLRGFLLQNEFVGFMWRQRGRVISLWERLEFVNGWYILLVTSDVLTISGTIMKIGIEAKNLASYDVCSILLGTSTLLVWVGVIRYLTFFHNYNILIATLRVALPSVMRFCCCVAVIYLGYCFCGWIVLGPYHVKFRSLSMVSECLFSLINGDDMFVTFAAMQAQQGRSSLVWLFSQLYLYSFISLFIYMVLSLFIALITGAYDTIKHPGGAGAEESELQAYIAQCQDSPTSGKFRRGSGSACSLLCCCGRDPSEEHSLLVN
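TRPML1-DL cells, Tet-induced overnight (~16 h, 37 °C) at 1,500 cells/well, were loaded with Ca8 no-wash dye plus quencher for 45-90 min at room temperature. Compounds were pinned during FDSS kinetic reading; agonist 54-4 at EC80 (4 uM final) then added.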
D3 antag = blocks the human D3 dopamine receptor; max response, negative = inhibition, %; 360,000 compounds, 2.5% hits; P35462; D3R cells, DiscoveRx beta-arrestin luminescence, antagonist mode; stronger effect = lower value; in the data active = max response below about -50%; inconclusive = no clear call, values can overlap the other calls; also: % is scaled to controls: 0 for no effect and ±100 for the full control effect
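Cells plated overnight at 1500 cells/well, then exposed to library compounds with dopamine controls for 90 minutes at 37 degrees C. DiscoveRx reagent added for 30–60 minutes at room temperature; luminescence read, quantitative HTS format.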
TRPML1 ag = activates the human TRPML1 channel; Q9GZU1; TRPML1-expressing cells, Ca2+ dye fluorescence, FDSS; activation, % (no concentration beside the values); 410,000 compounds, 0.12% hits; AID 624414; in the data active = activation above about 50%; inconclusive = mostly about 30% to 49%; also: 0% is about no effect
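TRPML1-DL cells, Tet-induced overnight (~16 h, 37 degrees C), loaded 45-90 min at room temperature with Ca8 no-wash calcium dye plus quencher. FDSS fluorescence: 10 s baseline, compound pin-transfer, 110 s agonist read, then EC80 54-4 (4uM final) and 110 s antagonist read.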
D3 ag = D3 dopamine receptor (human) agonism; P35462; D3R DiscoveRx beta-arrestin cells, luminescence, 90 min; max activation, %; 410,000 compounds, 0.58% hits; AID 652048; in the data active = max activation above about 30%; also: 0% is about no effect
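Agonist mode: compounds and dopamine controls were applied to plated cells for 90 min at 37 degrees C after an overnight attachment at 1500 cells/well. Luminescent read-out followed 30 - 60 minutes at room temperature with DiscoveRx detection reagent.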
Numbers without * were called inactive; ? = inconclusive; . = no result given; ! = not active in a repeat. Rows were chosen to be rich in hits. Some 2.9% of all compounds tested hit in one or more screens of this group.

SMILES	TRPML1 blocker	D3 antag	TRPML1 ag	D3 ag
CCOC(=O)c1c(N)c2cc([N+](=O)[O-])ccc2n1C	-5.4	-25.6	0.1	-1.6
CCCCNC(=O)NC(C(=O)OC)C12CC3CC(CC(C3)C1)C2 (configuration not stated)	-10.3	-57.2*	1.0	-5.6
COc1ccc2nc(C)cc(N/N=C/c3cccc(OC)c3O)c2c1	9.7	0.0	0.6	-3.1
Cc1ccccc1NC(=O)c1ccc(F)c(S(=O)(=O)N2CCc3ccccc3C2)c1	17.5	.	2.6	1.6
CCOC(=O)N1C/C(=C\c2ccccc2)C(=O)/C(=C/c2ccccc2)C1	69.7	-52.4*	-0.2	-2.9
CN1Cc2c(N)cccc2C(c2ccccc2)C1 (configuration not stated)	-1.0	-62.5*!	0.3	-20.5
Cc1ccc(NC(=O)c2cc3c([nH]c2=O)CC(c2ccccc2)CC3=O)cc1 (configuration not stated)	.	.	-0.7	.
Cc1ccc(C(=O)NNC(=S)NC(=O)c2ccc(Cl)cc2)cc1	-17.0	13.3	60.8*	-5.5
CN(c1ccccc1)S(=O)(=O)c1ccc2ccccc2c1	-11.0	7.8	0.9	-4.1
CN1C(=O)N(C)C2(c3ccccc3)N(C)C(=O)NC12c1ccccc1 (configuration not stated)	-10.2	-57.4*	-0.7	-5.7
CCOc1ccc(/C(O)=C2\C(=O)C(=O)N(CCN(C)C)C2c2cc(OC)ccc2OC)cc1Cl (configuration not stated)	18.5	25.2	1.6	-1.5
COc1ccccc1-[n+]1c(C)cc(/C=C2\Sc3ccccc3N2C)cc1C	-11.9	-1.3	65.0*	-5.7
COc1cc(OC)c(-c2c3cc(O)c(=O)cc-3oc3cc(O)c(O)cc23)cc1OC	-9.6	-77.0*	111.8*	-26.0
Oc1c(Br)cc(Br)cc1/C=N/Nc1ccc(Cl)nn1	-5.1	-68.0*	-0.1	-17.0
O=C(CCNS(=O)(=O)c1ccc2c(c1)CCN2C(=O)C1CC1)N1CCN(c2ccccc2F)CC1	2.3	.	0.3	-2.7
COc1ccc(/C=c2\[nH]c(=O)/c(=C/c3ccc(OC)c(OC)c3)[nH]c2=O)cc1OC	.	.	-0.2	.
O=C1CCCN1C(=O)COc1ccccc1[N+](=O)[O-]	6.7	-3.4	0.4	38.1*
CC1(C)CC(=O)C2=C(C1)OC1=C(C(=O)CC(C)(C)C1)C2c1cccc([N+](=O)[O-])c1	-2.9	-78.3*	-0.5	-12.5
CCCCn1nnnc1SCC(=O)NNC(=O)c1ccco1	-6.2	-5.9	-0.3	-2.4
Cc1[nH]nc2c1C1(CCN(Cc3ccccc3)CC1)C(C#N)=C(N)O2	12.7	0.0	1.0	1.1
CCN(CC)c1ccc(-c2nnc(SCC(=O)NCc3ccco3)n2C)cc1	.	.	-0.7	.
Cc1cccc(C(=O)NC(=S)NNC(=O)Cc2ccccc2)c1	-22.2	-7.2	21.5	8.8
CCn1c(=O)n(CC2CCC(C(=O)NC(C)C)CC2)c(=O)c2sccc21 (configuration not stated)	2.5	.	-0.4	5.1
Cn1c(C=O)c(-c2ccc3cc[nH]c3c2)c2ccccc21	-1.0	15.1	-0.6	31.3*
OCCN1CCN(CC/C=C2/c3ccccc3Sc3ccc(Cl)cc32)CC1	4.1	-12.3	1.4	0.0
SMILES	TRPML1 blocker	D3 antag	TRPML1 ag	D3 ag
Cc1cc2oc(=O)cc(CN3CCCCC3)c2cc1C(C)C	26.1	-78.0*	1.6	0.4
CCNCCC(=O)N1c2ccccc2Sc2ccc(C(F)(F)F)cc21	-15.2	-69.5*	?	-11.0
COC(C[C@@H](O)C[C@@H](O)COCc1ccccc1)OC	14.8	0.0	-1.0	-16.5
O=C(Nc1c(-c2ccc3c(c2)OCO3)[nH][nH]c1=O)c1ccccc1	.	-91.9*	-0.5	-8.1
CNCCN(C)c1nc(-c2cccs2)nc2ccccc12	.	.	0.0	.
O=C1CCN(CCc2ccccc2)CCN1[C@H](COc1ccccc1)c1ccccc1	0.5	-3.0	-1.0	-31.8
O=C1C=CC(O)(c2cc(=O)c3c(O)cc(O)cc3o2)C=C1	-3.2	-80.4*	2.6	-31.7
O=c1oc2cc(Oc3ccc(C(F)(F)F)cc3[N+](=O)[O-])ccc2c2c1CCC2	-9.7	-2.5	0.1	-6.9
COc1ccccc1NC(=O)CSc1nnc(-c2ccc(C)cc2)o1	10.6	-22.5	-0.2	-1.9
Cc1ccc(NC(=S)NCc2cccn2C)cc1	-0.8	-16.4	-0.1	32.5*
CCCCn1nnnc1SCC(=O)NCc1ccccc1	4.9	-54.8*	-0.1	-2.8
CCOC(=O)c1c(-c2ccc(C)s2)csc1NC(=O)c1cccs1	-4.6	-16.5	-1.0	-4.3
Cc1ccc(NCN2C(=O)C(=O)c3ccccc32)nc1	-2.2	-64.1*	-0.4	-50.2
O=C(Nc1ccc2nc3n(c(=O)c2c1)CCCCC3)c1c(F)ccc([N+](=O)[O-])c1F	-5.0	-59.2*	1.9	-5.6
NC(=NCc1ccccc1)c1cccc([N+](=O)[O-])c1	10.1	0.8	0.7	-16.4
COc1cc2c(c(OC)c1OC)-c1c(cc3c(c1OC)OCO3)C[C@@H](C)[C@](C)(O)C2	.	.	.	8.3
CC(SC1=NS(=O)(=O)c2ccccc21)C(=O)O (configuration not stated)	.	.	-0.9	.
CC(C)c1[nH]nc2c1C1(CCN(Cc3ccccc3)CC1)C(C#N)=C(N)O2	14.1	-92.0*	0.5	1.1
COc1cc(-c2csc(N3CCOCC3)n2)cc(OC)c1OC	6.6	10.5	-0.8	-12.8
COc1ccc(C2CC(=O)Nc3c2c(C)nn3-c2nncc(-c3ccc(C)cc3)n2)c(OC)c1OC (configuration not stated)	-1.3	.	1.7	-15.9
CCCCCCCCCCCCOC(=O)N1CCN(/[N+]([O-])=N/Oc2ccc([N+](=O)[O-])cc2[N+](C)=O)CC1	-8.2	.	1.0	.
Cc1cccc(NC(=O)COc2ccccc2C(=O)Nc2ccccc2)c1	.	.	-0.2	.
O=C(C1CCN(c2ncnc3c2nc2n3CCCCC2)CC1)N1CCN(c2ccccc2F)CC1	10.1	21.7	1.5	61.6*!
O=C(Nc1ccccc1C(F)(F)F)N1CCC(CN2CCc3ccccc3C2)CC1	6.9	.	0.9	-18.7
CCOC(=O)c1c(C)n(C)c2ccc(OCC(O)CN(CC)CC)cc12 (configuration not stated)	1.6	-53.7*	-1.3	-9.2
Cc1cc(N2CCN(C)CC2)nc2ccc(NC(=O)c3ccc4c(c3)OCO4)cc12	2.4	-75.7*	0.6	-6.0
O=C1CCC(=O)N1CCC(c1ccc(F)cc1)c1ccco1 (configuration not stated)	25.2	-8.6	0.9	9.4
COc1ccccc1NC(=O)CCN1CCN(Cc2ccccc2)CC1	-13.1	-54.8*	-0.3	-29.8
COc1ccc(OC)c(NC(=O)c2nc(S(=O)(=O)Cc3ccccc3F)ncc2Cl)c1	.	.	-0.7	.
